# An excerpt weighted towards active compounds, which were near 3.3% of everything screened.
# TPT1 inhibitor: C. albicans TPT1 enzyme inhibition; recombinant caTPT1, FP RNA substrate dephosphorylation; inhibition, % at 5 µM; hit rate 0.81% among 300,000; AID 1962;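 active = inhibition above the mean of all tested compounds plus 3 SD, set per screening campaign, cut at about 24% in these data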
# PHOSPHO1 block: PHOSPHO1 (human) inhibition. recombinant PHOSPHO1, absorbance phosphatase assay. inhibition, % at 13.3 µM. hit rate 1.1% among 290,000; in the data active = inhibition above about 60%
# Fh CTSL1 inh: cathepsin L1 inhibition, PFM18AAP counter-screen; recombinant F. hepatica cathepsin L1, Z-Leu-Arg-MCA fluorescence; hit rate 0.49% among 300,000; AID 1906; inhibition, % at 5.96 µM;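 active = inhibition above the mean of all tested compounds plus 3 SD, set per screening campaign, cut at about 17% in these data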
# HNF4A DNA FP: change in binding of human HNF4 alpha to DNA; activity change, % at 10 µM; P41235; HNF4a-FITC DNA binding, fluorescence polarization, 1 h; hit rate 0.3% among 360,000; in the data active = activity change above about 30%, passing the limit was not always enough
# NRP1-CendR mod: alters CendR peptide binding to human NRP-1. O14786. FAM-RPARPAR peptide binding to NRP-1, fluorescence polarization. inhibition, % at 25 µM. hit rate 0.85% among 360,000;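 active = inhibition or corrected inhibition above about 18%, plus a signal ratio from 0.5 to 1.5, limit read from the data, passing the limit was not always enough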
# Target sequence (O14786 whole entry, looked up): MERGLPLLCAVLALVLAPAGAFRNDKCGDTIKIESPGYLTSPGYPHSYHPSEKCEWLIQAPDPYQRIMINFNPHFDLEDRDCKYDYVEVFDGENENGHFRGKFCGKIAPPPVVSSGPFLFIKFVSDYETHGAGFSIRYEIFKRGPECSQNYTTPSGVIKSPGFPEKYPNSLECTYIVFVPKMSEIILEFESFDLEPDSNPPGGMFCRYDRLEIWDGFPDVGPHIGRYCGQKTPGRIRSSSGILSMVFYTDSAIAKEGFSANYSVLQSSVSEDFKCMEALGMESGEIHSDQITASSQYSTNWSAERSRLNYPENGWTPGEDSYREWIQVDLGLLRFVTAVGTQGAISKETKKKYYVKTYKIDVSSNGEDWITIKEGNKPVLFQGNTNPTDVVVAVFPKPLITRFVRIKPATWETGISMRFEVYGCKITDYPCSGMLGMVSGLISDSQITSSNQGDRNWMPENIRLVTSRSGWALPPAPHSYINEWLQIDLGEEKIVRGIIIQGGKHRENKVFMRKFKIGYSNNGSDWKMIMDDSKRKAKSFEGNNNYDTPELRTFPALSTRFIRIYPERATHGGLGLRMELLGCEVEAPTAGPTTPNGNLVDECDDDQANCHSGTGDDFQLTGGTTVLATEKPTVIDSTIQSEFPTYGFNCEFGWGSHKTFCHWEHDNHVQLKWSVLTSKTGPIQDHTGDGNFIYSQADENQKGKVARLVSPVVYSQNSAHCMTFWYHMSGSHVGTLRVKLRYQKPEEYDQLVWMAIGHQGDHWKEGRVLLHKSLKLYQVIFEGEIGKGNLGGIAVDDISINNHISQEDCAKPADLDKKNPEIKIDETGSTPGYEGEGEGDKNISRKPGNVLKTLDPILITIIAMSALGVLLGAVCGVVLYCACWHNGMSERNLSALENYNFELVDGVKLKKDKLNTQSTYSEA
# Rpn11 block: Rpn11 (human) deubiquitinase inhibition; O00487; human 26S proteasome, Ub4-pepOG fluorescence polarization; 20S core pre-blocked with epoxomicin; inhibition, % at 20 µM; hit rate 0.59% among 360,000;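 active = inhibition at 20 µM, scaled to each plate's controls, above about 33%, limit read from the data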
# Rpn11 confirm: Rpn11 inhibition confirmation, single concentration; shares compounds with Rpn11 block; purified human 26S proteasome, Ub4-pepOG fluorescence polarization; proteasome pretreated with epoxomicin; inhibition, % at 20 µM; hit rate 29% among 1,900; AID 602318
# MMP-2 counter: MMP-2 (human) inhibition counter-screen. shares compounds with Rpn11 block. recombinant MMP-2, FRET peptide cleavage fluorescence. inhibition, % at 20 µM. hit rate 4% among 1,900. AID 602330;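 note: human MMP-2 activated beforehand with APMA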
# Thrombin inh: thrombin (bovine) inhibition counter-screen. shares compounds with Rpn11 block. bovine thrombin cleavage of Ub4-pepOG, fluorescence polarization. inhibition, % at 20 µM. hit rate 13% among 1,900. AID 602333;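 active = mean inhibition at least 40% at 20 µM, or signal 3 deviations below plate average, so some actives read negative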
# Hits are given with their value; . = inactive; / = no result given; + = active, no number. Cut-off read from the data, not from the text of the source, unless noted: active = inhibition above about 40%; inactive = the rest.
SMILES,TPT1 inhibitor,PHOSPHO1 block,Fh CTSL1 inh,HNF4A DNA FP,NRP1-CendR mod,Rpn11 block,Rpn11 confirm,MMP-2 counter,Thrombin inh
O=C(Nc1ccc(-c2nc3cc(Cl)ccc3c(=O)o2)cc1)c1ccco1,.,.,.,.,.,50.1,.,.,.
Cc1ccc(-c2nc(CN3CCCCC3CCN3CCCC3=O)c(C)o2)o1 (centres undefined),.,.,.,.,.,41,.,.,.
CCCCc1cc(=O)oc2cc(C)cc(OCC(=O)Nc3cccnc3)c12,.,.,.,.,.,70,.,.,.
Cc1nc(NC(=O)c2ccco2)sc1-c1csc(Nc2ccc(Cl)cc2)n1,.,.,.,.,.,42,.,.,.
COc1ccc(N2CCN(C(CNS(=O)(=O)c3cc(F)ccc3F)c3cccnc3)CC2)cc1 (centres undefined),.,.,.,.,.,.,/,/,/
O=C(CCC(=O)c1cccs1)OCC(=O)N1CCN(C(=O)c2ccco2)CC1,.,.,.,35,.,33,.,.,.
CCc1ccc(NC(=O)CS(=O)CC(=O)Nc2ccc(N3CCOCC3)cc2)cc1 (centres undefined),.,.,.,.,.,52,.,.,.
O=C(CNC(=O)c1cccs1)NCC(=O)OCc1ccccc1Cl,.,.,.,.,.,.,/,/,/
Cc1ccc(SCC(=O)Nc2ccc(N3CCN(C)CC3)c(F)c2)c(C)c1,.,.,.,.,.,.,/,/,/
N#CCSc1ccccc1NC(=O)COc1ccc(-c2nnco2)cc1,/,/,/,.,.,40,.,.,.
Cc1ccc(C(=O)C2C(=O)C3CCC2C3)cc1 (centres undefined),/,/,/,.,.,.,/,/,/
O=C1N=c2ccccc2=C1c1sc(=S)n(NC(=O)c2cccc(O)c2)c1O,/,.,/,.,.,.,/,/,/
Cc1cccc(-c2n[nH]c(=S)n2Cc2ccccc2)c1,.,.,.,.,.,.,/,/,/
COC(=O)c1ccc(Nc2nc(-c3ccncc3)nc3ccccc23)cc1,.,.,.,.,.,112.5,.,.,.
CC(C)c1ccc(NC(=O)Nc2nc(C(N)c3ccccc3)cs2)cc1 (centres undefined),/,/,/,.,.,.,/,/,/
CCCc1cc(-c2n[nH]c(=S)n2CC)cs1,.,.,.,.,.,.,/,/,/
Brc1ccc(C2=Nn3c(nnc3-c3cccnc3)SC2)s1,.,.,.,.,.,67.1,.,.,.
NC(=O)CC(NC(=O)Cc1cccc2ccccc12)c1ccc(NCc2ccccc2)c([N+](=O)[O-])c1 (centres undefined),.,.,.,.,.,.,/,/,/
Cc1ccc(Cn2c(C(C)Nc3nc(-c4ccc(C)cc4)cs3)nc3cc(Cl)c(Cl)cc32)cc1 (centres undefined),.,.,.,.,.,71,65,51,.
CCOc1ccc(/C=C/C(O)=C2/C(=O)N(C)C3(C)CC2c2ccccc2O3)cc1OC (centres undefined),.,.,.,.,.,.,/,/,/
NS(=O)(=O)c1ccc(NC(=O)Nc2ccccc2)cc1,.,.,.,.,.,41.4,.,.,.
CCC(=O)N1CCc2cc(S(=O)(=O)NCCC(=O)NC3CCCCCC3)ccc21,.,.,.,.,.,.,/,/,/
COc1ccccc1N=Nc1c(C)n[nH]c1C,.,.,.,.,.,.,/,/,/
CCn1c(CNC(=O)c2ccccc2F)cc2ccccc21,.,.,.,.,.,.,/,/,/
CCOc1ccc(NC(=O)C/C(C)=N/NC(=O)c2cnccn2)cc1,/,.,/,.,.,.,/,/,/
SMILES,TPT1 inhibitor,PHOSPHO1 block,Fh CTSL1 inh,HNF4A DNA FP,NRP1-CendR mod,Rpn11 block,Rpn11 confirm,MMP-2 counter,Thrombin inh
O=C(NCc1ccco1)C1CCCCN1S(=O)(=O)c1ccc(F)cc1 (centres undefined),.,.,.,.,.,+,.,.,.
COCCNC(=O)c1cccc(OC2CCN(Cc3ccc(F)cc3OC)CC2)c1,.,.,.,.,.,.,/,/,/
CC(C)(C)OC(=O)N1CCC(CC2CC(c3ccc(Cl)cc3)=NO2)(C(=O)NCC2CCCCC2)CC1 (centres undefined),.,.,.,.,.,.,/,/,/
Cn1c(=O)cc(SCC(=O)Nc2ccccn2)c2ccccc21,.,.,.,/,/,/,/,/,/
CSc1nnc2c3ccccc3c3ccccc3c2n1,/,.,/,.,.,.,/,/,/
CCc1ccccc1OCC(=O)Nc1ccc(N2CCCC2)cc1C,/,/,/,51.6,.,87.6,43.4,.,.
NS(=O)(=O)c1ccc(NS(=O)(=O)c2ccc(NC(=O)c3ccc(-c4ccccc4)cc3)cc2)cc1,.,.,.,.,.,119.3,109.3,.,100.6
COc1ccccc1NC(=O)C1=C(C)NC(=O)NC1c1ccccc1[N+](=O)[O-] (centres undefined),.,.,.,.,.,52,.,.,.
CCCSC1=N/C(=C\C=C\c2ccco2)C(=O)S1,.,90,.,.,.,81,.,.,.
CSCCC(NC(=O)c1ccco1)C(=O)OC(C)C(=O)NC(=O)NC1CCCCC1 (centres undefined),.,.,.,.,.,94.8,.,.,.
O=C(Nc1nc(-c2ccco2)cs1)c1ccccc1,.,88,.,.,.,45,.,.,.
O=C(O)c1ccccc1C(=O)NCc1ccccc1,.,.,.,.,.,.,/,/,/
CN1C(=O)C(C)(C)c2cc(S(=O)(=O)NCCc3ccc(Cl)cc3)ccc21,.,.,.,.,.,.,/,/,/
Cc1sc2nc(SCC(=O)c3cc(C)n(CC4CCCO4)c3C)n(C(C)C)c(=O)c2c1C (centres undefined),.,78.9,.,.,.,122.8,.,.,.
COc1ccc(Cl)cc1NC(=O)CN(C)C(=O)C1CCN(C(=O)Nc2ccccc2)CC1,/,/,/,.,.,.,/,/,/
NS(=O)(=O)c1ccc(NC(=O)c2ccc(-c3ccccc3)cc2)cc1,/,.,/,.,.,100.8,119.2,.,.
CC(=O)Nc1cccc(NC(=O)CSc2nc(=O)n(CCN3CCOCC3)c3c2CCC3)c1,.,/,.,.,.,.,/,/,/
COc1ccc(C(=O)N/C(=C/c2ccco2)C(=O)N2CCCCCC2)cc1,.,.,.,.,.,50,.,.,.
COc1cc(/C=C2\SC(=S)N(NC(C)=O)C2=O)ccc1OC(=O)c1ccco1,/,/,/,.,.,.,/,/,/
Cc1cc(N)c(NC2=CC(=O)CC(C)(C)C2)cc1C,.,.,.,.,.,53.8,.,.,.
CC1CC(C)CN(C(=O)COC(=O)CCC(=O)c2cccs2)C1 (centres undefined),/,/,/,.,.,.,/,/,/
Clc1cc(/C=N\NC2=NCCN2)cc(Cl)n1,.,/,.,.,.,.,/,/,/
O=c1[nH]c(CSc2ncnc3sccc23)nc2cc(C(F)(F)F)ccc12,.,.,.,.,.,49.3,46.2,.,.
